According to PubChem BioAssay (NCI):
This is part of a sample that, as a whole, favours compounds with a hit. Of some 83,000 tested, about 20% had one in any assay.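 Assay: single dose, 48 h. Readout: percent growth (0 = no net growth; negative = cell death). Active: <10.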 A number with no mark means an inactive call. Active and inactive are the calls of the source.

Assays:
Assay in all cases: NCI-60 one-dose screen, 48 h (100 = growth as untreated, 0 = no growth, -100 = all killed)
Settings in all cases: 10 µM unless noted
[1] = tested on: NCI-H23 lung
[2] = tested on: NCI-H226 lung
[3] = tested on: NCI-H322M lung
[4] = tested on: HOP-62 NSCLC
[5] = tested on: NCI-H460 lung
[6] = tested on: A549/ATCC NSCLC
[7] = tested on: 786-0 renal
[8] = tested on: COLO 205 colon
[9] = tested on: DU-145 prostate
[10] = tested on: K-562 leukemia
[11] = tested on: MALME-3M melanoma
[12] = tested on: MDA-MB-231 breast
[13] = tested on: RXF 393 renal
[14] = tested on: SF-268 CNS
[15] = tested on: SF-295 CNS
[16] = tested on: SF-539 CNS
[17] = tested on: UACC-257 melanoma
[18] = tested on: M14 melanoma
[19] = tested on: NCI-H522 lung

SMILES	growth [1]	growth [2]	growth [3] [%]	growth [4]	growth [5]	growth [6]	growth [7]	growth [8]	growth [9]	growth [10]	growth [11]	growth [12]	growth [13]	growth [14]	growth [15]	growth [16]	growth [17]	growth [18]	growth [19]
CCCNCCC(C)=O	95.1%	108%	119	106%	103%	95.6%	110%	108%	122%	98.5%	121%	113%	127%	115%	97.1%	114%	91.7%	105%	
CCOC(OCC)c1cnc2nc(NC(C)=O)[nH]c(=O)c2n1	102%	107%	101	120%	104%	99.7%	97.5%	121%	107%	104%	89.8%	104%	110%	112%	109%	108%	109%	100%	
O=C(CC(=O)C(F)(F)C(F)(F)C(F)(F)F)c1cc2ccccc2o1	101%	99.8%	106	97.5%	110%	96.1%	98.4%	114%	114%		102%	100%	116%	111%	99.2%	94.1%	100%		
CCN(CC)CC(=O)Nc1c(C)ccc(N)c1C	101%	98.4%	90.2	94.2%	108%	100%	93.4%	97.6%	107%	128%	90.5%	107%	116%	102%	97%	99.6%	105%	101%	
Fc1cc(-c2cnc3nonc3n2)c(Cl)cc1Cl	94.2%	111%	94.1	98.3%	106%	102%	79.3%	60.2%	85.3%	28.9%	41.1%	83.4%	93%	90.9%	99.4%	110%	96%	76.8%	
COc1cc(C2CC(c3ccc(C)cc3)=NN2C=O)ccc1Oc1nc2c(c(=O)n(C)c(=O)n2C)n1C (stereo not given)	85.3%	84%	60.8	115%	98.6%	52%	110%	110%	64.5%	88.3%	87.8%	84.8%	98.6%	58.1%	69.8%	116%	-31.3% (active)	77.5%	
CCCCCCCCCCCCCCCC1=NC(C)(C)CN1C(C)C	0.554% (active)	-5.35% (active)	34.6	-77.4% (active)	-53.7% (active)	-57.2% (active)		-64.6% (active)	7.67% (active)	-50.3% (active)	-49% (active)	-62.2% (active)	-68.9% (active)	-55.2% (active)	-48.1% (active)	-79.6% (active)	-31.2% (active)	-71.4% (active)	-68.1% (active)
COc1cc(/C=C/c2cc(/C=C/c3ccc(O)c(OC)c3)n(C(=O)c3ccccc3Br)n2)ccc1O	17.7%	38.5%	39.5	43.5%	9.15% (active)	41.7%	9.91% (active)	23.9%	28.9%	3.62% (active)	23.4%	39.7%	-3.83% (active)	28%	-29.7% (active)	4.02% (active)	87.1%	5.42% (active)	
Clc1cc(Cl)cc(-c2cnc3nonc3n2)c1	77.3%	104%	95.1	87.4%	106%	103%	93.2%	72.5%	97.9%	79%	76.9%	89.7%	108%	93.5%	99.8%	107%	89.9%	90.2%	
